Screening data deposited in PubChem BioAssay by National Center for Advancing Translational Sciences (NCATS).
RXFP1 antag: antagonists of human relaxin receptor RXFP1; Q9HBX9; HEK293-RXFP1, relaxin-stimulated cAMP HTRF, 30 min; hits give low values; activity change, negative = inhibition, % at 57.5 µM; hit rate 0.59% among 350,000;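 active means activity change of -60% or lower, but not beyond a set lower limit; inconclusive means change between -60% and -40%, or beyond the set limit; inactive means change above -40%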
Target sequence (Q9HBX9 whole entry, looked up): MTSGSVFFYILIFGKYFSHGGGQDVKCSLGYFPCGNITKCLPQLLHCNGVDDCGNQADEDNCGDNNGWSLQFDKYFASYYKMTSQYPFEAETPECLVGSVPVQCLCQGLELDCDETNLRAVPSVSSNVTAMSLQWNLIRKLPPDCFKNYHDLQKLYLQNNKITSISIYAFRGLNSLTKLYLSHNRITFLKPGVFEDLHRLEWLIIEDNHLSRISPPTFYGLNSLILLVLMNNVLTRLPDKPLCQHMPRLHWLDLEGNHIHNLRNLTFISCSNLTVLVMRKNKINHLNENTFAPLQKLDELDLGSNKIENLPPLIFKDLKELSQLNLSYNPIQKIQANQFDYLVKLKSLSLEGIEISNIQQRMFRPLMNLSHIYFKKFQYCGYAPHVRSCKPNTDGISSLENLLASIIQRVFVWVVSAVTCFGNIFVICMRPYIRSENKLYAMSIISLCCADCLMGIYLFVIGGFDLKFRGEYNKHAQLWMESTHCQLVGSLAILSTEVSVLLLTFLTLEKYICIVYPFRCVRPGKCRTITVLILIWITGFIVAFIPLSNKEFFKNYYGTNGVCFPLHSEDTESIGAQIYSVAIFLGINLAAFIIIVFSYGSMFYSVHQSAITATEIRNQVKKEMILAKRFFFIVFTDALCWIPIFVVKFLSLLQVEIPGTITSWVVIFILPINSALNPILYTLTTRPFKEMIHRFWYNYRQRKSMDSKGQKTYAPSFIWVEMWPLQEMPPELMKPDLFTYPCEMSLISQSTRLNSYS
gsp antag: antagonists of gsp mutant (McCune-Albright syndrome) | gsp-mutant cells, cAMP HTRF, 30 min | Potency, µM (highest dose often 76.9 µM), actives largely listed as inhibitors | hit rate 0.4% among 340,000 | AID 624288; calls by dose curve; cell line not stated here;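 further: intracellular cAMP measured with PDE inhibitor Ro 20-1724 present during compound exposure; nearly all actives have a fitted effect of over 65% in size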
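G418-selected cells were plated in DMEM/10% FBS for 16-24 h at 37C, then treated with compounds plus the PDE inhibitor […] (300 uM solution added) for 30 min at 37C. Intracellular cAMP was measured by HTRF after 30 min lysis at room temperature.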
gsp ag: activates gsp, the McCune-Albright syndrome mutation | gsp mutant cells, cAMP HTRF, 30 min | Potency, µM (titrated, usually from 76.9 µM), usual class: activators | hit rate 0.13% among 340,000 | AID 624287; active means well fitted activation curve with a large enough effect; inconclusive means small, poorly fitted or top-dose-only effect, or another doubt; inactive means no such curve, though single readings can be large or run the other way; cell line not stated here;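 further: phosphodiesterase inhibitor Ro 20-1724 added with compounds to block cAMP breakdown; nearly all actives have a fitted effect of over 60% in size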
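Cells stably selected in G418 were plated at 2000/well, grown 16-24 hr, then given compounds in DMSO with the PDE inhibitor […] (300 uM solution added) for 30 min at 37C; cAMP was read by HTRF.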
RXFP1 ag: activates the human relaxin receptor RXFP1; AID 2676; Q9HBX9; hit rate 0.3% among 370,000; Potency, µM (titrated, usually from 57.5 µM), hits mostly activators; HEK293T-RXFP1 cAMP TR-FRET, 30 min; response scale: percent of porcine relaxin response, buffer zero; active means well fitted activation curve with a large enough effect; inconclusive means small, poorly fitted or top-dose-only effect; further: nearly all actives have a fitted effect of over 60% in size
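cAMP rise read by TR-FRET after 30 min, 37C compound exposure (up to 58 uM) in RXFP1-transfected HEK293 cells with Ro 20174 present. EC50 from Hill-equation fits, with 29 nM porcine relaxin as 100% and buffer as basal.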
Akt phos inh: blocks phosphorylation of Akt; Neuro2A IGF-stimulated pAkt S473 HTRF, 20 min; hits give low values; activity change, % for hits at 50 µM; hit rate 0.32% among 360,000; in the data active means activity change below about -80%; inconclusive means mostly about -51% to -80%
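Single-point screen (50 µM final compound) in Neuro2A cells stimulated 20 min with 6 nM IGF at 37 deg C. After lysis, Ser473-phosphorylated Akt read by HTRF (ex 330 nm, em 615/665 nm) as the 665/615 ratio.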
Large screens that a line does not name were inactive. Rows were chosen to be rich in hits. Some 1.2% of all compounds tested hit in one or more screens of this group.

O=C(OCc1ccccc1)c1cnc(Cl)c(Cl)c1	none
COc1ccc(-n2c(SCC(=O)Nc3ccc(Br)cc3)nc(O)cc2=O)cc1	RXFP1 antag -66
Cn1c(/C=N/Nc2nc3ccccc3[nH]2)nc2ccccc21	none
CC(C)C(=O)N1CCN(c2ccc(NC(=O)c3cccs3)cc2)CC1	gsp antag inconclusive
Cc1ccc(N2C(=O)C3C4C=CC(C4)C3C2=O)cc1 (configuration not stated)	none
O=C(CC(c1ccccc1)c1ccccc1O)NCc1ccco1 (configuration not stated)	none
Cc1cc(/C=C2\SC(=S)N(C)C2=O)c(C)n1-c1ccccc1O	gsp antag 35µM (no result: RXFP1 ag)
COc1ccc(OC)cc1	none (no result: RXFP1 antag, gsp ag, RXFP1 ag)
CC(C)n1c(SCC(=O)N2CCN(C(=O)c3ccco3)CC2)nc2c1c(=O)n(C)c(=O)n2C	RXFP1 ag 14.1µM
CC(=Cc1ccccc1)C(=O)c1ccccc1	none (no result: gsp antag, RXFP1 ag)
CNc1ncnc2ccc(-c3c(C)noc3C)cc12	none (no result: RXFP1 antag, gsp antag, gsp ag, Akt phos inh)
CC(C)C(=O)N1CCN(c2ccc(NC(=O)c3cccs3)cc2Cl)CC1	gsp antag 28µM
CCOC(=O)c1c(-c2ccc(-c3ccccc3)cc2)csc1NC(=O)CNCCN(C)C	RXFP1 antag -103
CCCc1cc(C(=O)N2CCCC(Cc3cccc(Cl)c3)(C(=O)OCC)C2)n(C)n1 (configuration not stated)	RXFP1 antag -63.7
COc1ccc(NC(=O)Cn2cnc3c(nc4n3CCCCC4)c2=O)c(OC)c1	none (no result: gsp antag, gsp ag, Akt phos inh)
C=CCNC(=S)Nc1sc2c(c1C(=O)OCC)CCN(C(=O)OCC)C2	RXFP1 antag -80
CN1CCN(CCCNC(=O)Cn2c(-c3cccs3)cc3cc(Cl)ccc32)CC1	none (no result: gsp antag, gsp ag, Akt phos inh)
CCC(C)NC(=O)Cn1cnc2sc(C)c(S(=O)(=O)N3CCN(c4ncccn4)CC3)c2c1=O (configuration not stated)	none
CC(C)N1CCc2c(sc(NC(=O)c3ccc4ccccc4c3)c2C(N)=O)C1	RXFP1 antag -73.8
CCN(C(=O)CCN1C(=O)/C(=C/c2ccccc2)SC1=S)C1CCS(=O)(=O)C1 (configuration not stated)	gsp antag 28.2µM, gsp ag inconclusive
Cc1cccc(NC(=O)c2cc(=O)c3ccccc3o2)n1	Akt phos inh -116%
CCOC(=O)N1CCC(n2c(=O)[nH]c3cc(Cl)ccc32)CC1	none (no result: gsp antag, gsp ag, RXFP1 ag, Akt phos inh)
CCCCC(=O)O[C@]1(C(=O)CO)[C@@H](C)C[C@H]2[C@@H]3CCC4=CC(=O)C=C[C@]4(C)[C@@]3(F)[C@@H](O)C[C@@]21C	none (no result: gsp antag, gsp ag, RXFP1 ag, Akt phos inh)
Cc1cccc(N2CCN(C(=O)CCn3c(=S)[nH]c4cc5c(cc4c3=O)OCO5)CC2C)c1 (configuration not stated)	RXFP1 antag -77.2
COc1cc(C(=O)Nc2nc(-c3ccc(F)cc3)cs2)ccc1OCC(=O)N1CCOCC1	gsp antag 35µM
Cc1cc(C)cc(NC(=O)CCn2c(=S)[nH]c3ccccc3c2=O)c1	none
CCOC(=O)c1c(C)oc2ncnc(N3CCN(c4ccccc4OC)CC3)c12	none (no result: gsp antag, gsp ag, Akt phos inh)
O=C(COc1ccccc1)NNc1c2ccccc2nc2ccccc12	gsp antag 39.8µM
Cc1ccnc(SCc2cn3c(C)cc(C)nc3n2)n1	gsp ag inconclusive
CCCC(=O)OCc1cnc(C)c2oc(=O)c(C(=O)Nc3cccc(C(F)(F)F)c3)cc12	none (no result: RXFP1 antag, gsp antag, gsp ag, Akt phos inh)
Cc1ccc(S(=O)(=O)N(C)c2ccc(C(=O)Nc3cccc(C)n3)cc2)cc1	gsp antag 35µM
